The record followed here is PubChem BioAssay AID2530 (National Center for Advancing Translational Sciences (NCATS), 2010).

The structures appear in SMILES notation. Records with an inconclusive call do not appear. A call without a number means that no potency is given here. The source made the active and inactive calls. Calls come from the whole dose curve; as a rule, active = well fitted inhibition curve with a large enough effect; inconclusive = small, poorly fitted or top-dose-only effect; inactive = flat fitted curve, though single readings scatter.
Potency is the fitted concentration of half-maximal effect.

This assay concerns the target Luciferin 4-monooxygenase (Photuris pensylvanica) (UniProt Q27757). The assay can be described thus: Secondary Assay for Luciferase (Kinase-Glo TM) Inhibition Counterscreen. The note with it: Kinase-Glo luciferase enzyme, luminescence; series mostly up to 58.1 µM. In outline: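 Inhibition was fitted with the Hill equation after normalizing luminescence to DMSO (basal) and 40 uM SIB 1757 (full inhibition). Kinase-Glo luciferase ran for 8 min at room temperature in imidazole buffer pH 7.2 with KCl, MgCl2 and 10 uM ATP.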
For orientation: Kinase-Glo measures the ATP left after a reaction by luminescence.
For `Cc1ccc(NS(=O)(=O)c2ccc3c(ccn3C)c2)cc1C`, the Potency result is “inactive”.
The result for `Cc1ccc(NS(=O)(=O)c2cc3c(cc2Cl)CCC(=O)N3)cc1C` reads “inactive”; that for `CCNc1cccc(S(=O)(=O)N2CCN(S(=O)(=O)c3ccc4c(c3)OCCO4)CC2)c1`, “inactive”; that for `Cc1ccc(NS(=O)(=O)c2cc3c(cc2N2CCCCC2)NC(=O)CC3)cc1C`, “inactive”.
The result for `Cn1c2cc(S(C)=O)sc2c2cnn(Cc3cccc(N)c3)c(=O)c21` (stereo not drawn) reads “inactive”; that for `COc1ccc(N=Nc2n(C)c3ccccc3[n+]2C)cc1`, 10.3 µM (active); that for `O=C1c2ccccc2C(=O)C1c1ccnc2ccccc12`, “inactive”.
The result for `Cc1ccnc(NC(=O)c2ccc3c(c2)OCO3)c1` reads 11.6 µM (active); that for `O=C1CCc2cc(S(=O)(=O)Nc3ccncc3)ccc2N1`, “inactive”; that for `COc1ccc(-c2nc(-c3ccccn3)no2)cc1`, 2.91 µM (active).
Turning to `CC(=O)N1CCc2cc(S(=O)(=O)Nc3ccc(C)c(C)c3)ccc21`, the Potency entry is “inactive”.
Take `Cc1ccc(NS(=O)(=O)c2cc3c(cc2-c2cn[nH]c2)NC(=O)CO3)cc1C`: the Potency result is “inactive”.
Consider `O=C1c2ccccc2C(=O)N1c1cccc2ncccc12`, for which the Potency entry was “inactive”.
Consider `O=C(/C=C/Nc1ccccc1Br)c1ccccn1`, for which the Potency is 13 µM (active).
The result for `O=c1[nH]c2ccccc2n2c(-c3ccccc3)nnc12` reads “inactive”; that for `Cc1ccc(NS(=O)(=O)c2ccc3c(c2)CCC(=O)N3)cc1C`, “inactive”.
The result for `CCOC(=O)C(C(C)=O)c1c(Br)c(O)c(O)c2c(C(=O)c3ccc(C)cc3)coc12` (stereo not drawn) reads “inactive”; that for `O=C1c2ccccc2C(=O)N1c1ccc(O)cc1`, “inactive”; that for `O=C1c2ccccc2C(=O)N1c1noc2ccccc12`, “inactive”.
The result for `CN1CCc2cccc3c2C1Cc1ccc(O)c(O)c1-3` (stereo not drawn) reads “inactive”; that for `O=C1c2ccccc2C(=O)N1Cc1ccncc1`, “inactive”.
For the compound `Cc1ccc(C(=O)/C=C/C(=O)c2ccc(C)cc2)cc1`, the Potency entry is “inactive”.
The result for `O=C(Nc1ccc2c(c1)OCCO2)c1ccccn1` reads 18.3 µM (active); that for `Cc1ccc(S(=O)(=O)/N=C2/C=C(Sc3ncn[nH]3)C(=O)c3ccccc32)cc1`, “inactive”.
The result for `O=C(c1ccccc1)n1c(=S)nc2ccccn21` reads 5.17 µM (active); that for `COc1ccc(OC2=NS(=O)(=O)c3ccccc32)cc1`, “inactive”.
`O=S1(=O)N=C(Oc2ccccc2)c2ccccc21`: the Potency result is “inactive”.
Next, `Cc1ccc(NS(=O)(=O)c2ccc3c(c2)CCC(C)(C)O3)cc1C`: “inactive”; `O=C1CCc2cc(S(=O)(=O)Nc3ccccc3F)ccc2N1`: “inactive”; `COc1ccc(C(=O)N=c2nc3ccccn3s2)cc1`: 5.8 µM (active).
Next, `COc1ccccc1OC1=NS(=O)(=O)c2ccccc21`: “inactive”; `COc1ccc(NS(=O)(=O)c2ccc3c(c2)CCC(=O)N3)cc1`: “inactive”; `O=C1CCc2cc(S(=O)(=O)Nc3ccccn3)ccc2N1`: “inactive”.
Next, `CNc1cccc(S(=O)(=O)N2CCN(S(=O)(=O)c3ccc4c(c3)OCCO4)CC2)c1`: “inactive”; `Cc1ccc(NC(=O)c2ccc3c(c2)CCC(=O)N3)cc1C`: “inactive”; `O=C1C=CC(=O)N1c1cccc(-c2ccccc2)c1`: “inactive”.
On to `O=C1c2ccccc2-c2nnc(-c3ccccc3)cc21`, for which the Potency is 4.11 µM (active).
The result for `O=C1c2ccccc2C(=O)N1c1cccnc1` reads “inactive”.
